# Assay results reported in PubChem BioAssay (NCATS).
# Inconclusive results are not listed. Activity calls are given as the source filed them. The call rests on the fitted dose curve; in most records, active means well fitted cell-killing curve with a large enough effect; inconclusive means small, poorly fitted or top-dose-only effect, or effect the other way; inactive means no such curve, though single readings can be large or run the other way.
# Assay: Quantitative High-Throughput drug screen in 47 multiple myeloma cell lines against the NCATS MIPE library collection: L363_DSMZ cell viability assay (AID 1918984); further: nearly all actives have a fitted effect of over 40% in size
# Conditions: L363 myeloma viability, CellTiter-Glo ATP luminescence, 48 h; series mostly up to 45.8 µM
# From the text: PI: Beverly A. Mock Ph.D.
# Laboratory of Cancer Biology and Genetics,
# Center for Cancer Research, National Cancer Institute,
# National Institute of Health, Bethesda, Maryland
# Drug resistance and disease progression are common in multiple myeloma (MM) patients, underscoring the need for new therapeutic combinations. […] We hypothesized that effective combinations would reduce MYC expression and enhance p16 activity. […] These preclinical data identify potentially useful drug combinations for evaluation in drug-resistant MM and reveal potential mechanisms of combined drug sensitivity.
# Described herein is the primary MIPE qHTS used to cherrypick compounds. Validated compounds were then further tested for potential synergistic activiy.
# [1] Peat TJ, Gaikwad SM, Dubois W, Gyabaah-Kessie N, Zhang S, Gorjifard S, Phyo Z, Andres M, Hughitt VK, Simpson RM, Miller MA, Girvin AT, Taylor A, Williams D, D'Antonio N, Zhang Y, Rajagopalan A, Flietner E, Wilson K, Zhang X, Shinn P, Klumpp-Thomas C, McKnight C, Itkin Z, Chen L, Kazandijian D, Zhang J, Michalowski AM, Simmons JK, Keats J, Thomas CJ, Mock BA. Drug combinations identified by high-throughput screening promote cell cycle transition and upregulate Smad pathways in myeloma. Cancer Lett. 2023 Aug 1;568:216284. doi: 10.1016/j.canlet.2023.216284. Epub 2023 Jun 24. PMID: 37356470; PMCID: PMC10408729.
# SEQUENCE No. (e.g., 1, 2, 3, etc.); […] (e.g., Cells, Incubation, Reagent, etc.); VALUE and DESCRIPTION.
# 1; Cells; 5 uL; white, solid bottom 1536-well Greiner assay plate.
# 2; Compounds; 23 nL; Kalypsis pin tool (Wako USA) equipped with a 1536-well pin head to transfer to the assay plates.
# 3; Incubation; 48 hours; 37C incubation.
# 4; Reagent;5uL; CellTiter Glo (Promega).
# 5; Detector; 425V; Luminescence; Viewlux PerkinElmer.
# NOTES (numbers refer to Sequence numbers above)
# 1. The cell-based screening methods employed in this study were like those previously published. Briefly, the corresponding myeloma cell lines were screened in 1,536-well plates with 500 cells, 5-uL per well for inhibition of cell viability (assessed by measuring ATP levels with CellTiterGlo).
# 2. NCATS MIPE 4.0 library of approved and investigational drugs were added using the Kalypsis pin tool. Wells treated with DMSO only for 100% viability and media only for 0% viability were used as controls.
# 3. The assay plates were covered and incubated for 48 hours in a 37C, 5% CO2 incubator with controlled humidity.
# 4. After 48 hours, CellTilter-GloTM luminescent substrate mix (Promega) reagent was added to the assay plate and plates we incubated for 5 min at room temperature.
# 5. Signal was measured as median relative luminescence units on a ViewLux (PerkinElmer) multiplate reader.
# [1] Heske CM, Davis MI, Baumgart JT, Wilson K, Gormally MV, Chen L, Zhang X, Ceribelli M, Duveau DY, Guha R, Ferrer M, Arnaldez FI, Ji J, Tran HL, Zhang Y, Mendoza A, Helman LJ, Thomas CJ. Matrix Screen Identifies Synergistic Combination of PARP Inhibitors and Nicotinamide Phosphoribosyltransferase (NAMPT) Inhibitors in Ewing Sarcoma. Clin Cancer Res. 2017 Dec 1;23(23):7301-7311. doi: 10.1158/1078-0432.CCR-17-1121. Epub 2017 Sep 12. PMID: 28899971; PMCID: PMC6636827.
# Potency means the concentration at half of the fitted maximal effect.
row,Structure (SMILES),Potency
1,CC[C@@H]1[C@@H](C)O[C@@](O)([C@@H](C)[C@H](O)[C@H](C)[C@H]2OC(=O)C=CC=C[C@@H](C)[C@@H]([C@@H](C)[C@@H](O)[C@H](C)[C@@]3(O)C[C@H](O[C@H]4C[C@H](O)[C@H](O)[C@H](C)O4)[C@H](CC)[C@@H](C)O3)OC(=O)C=CC=C[C@@H]2C)C[C@H]1O[C@H]1C[C@H](O)[C@H](O)[C@H](C)O1,0.372 µM (active)
2,CCC(=O)OC1CCC2C3CCC4=CC(=O)CC[C@@]4(C)C3CC[C@]12C (stereo not given in full),inactive
3,O=c1[nH]c2ccccc2n1C1CCN(Cc2ccc(-c3[nH]c4cc5ncnc5cc4nc3-c3ccccc3)cc2)CC1,5.9 µM (active)
4,CC(C)[C@H]1C(=O)N[C@H](CO)Cc2c[nH]c3cccc(c23)N1C,inactive
5,CC(C)N(CCNC(=O)CN1CCCC1=O)C(C)C,inactive
6,C[C@@H]1CC[C@@]2(OC1)O[C@H]1C[C@H]3[C@@H]4CC=C5C[C@@H](O[C@@H]6O[C@H](CO)[C@@H](O[C@@H]7O[C@@H](C)[C@H](O)[C@@H](O)[C@@H]7O)[C@H](O)[C@@H]6O[C@@H]6O[C@@H](C)[C@H](O)[C@@H](O)[C@@H]6O)CC[C@]5(C)[C@@H]4CC[C@]3(C)[C@@H]1[C@H]2C,1.87 µM (active)
7,O=C(Nc1ccncc1)C(=O)c1cn(Cc2ccc(Cl)cc2)c2ccccc12,0.0132 µM (active)
8,CCN1CCN(C(=O)Cc2ccc(Nc3ncc(F)c(Nc4ccc(C(=O)Nc5ccccc5Cl)cc4)n3)cc2)CC1,1.87 µM (active)
9,N=c1c2c(-c3ccccc3)c(-c3ccccc3)n(Cc3ccccc3)c2ncn1C1CCC(O)CC1 (stereo not given),5.26 µM (active)
10,C[C@]12CC[C@H]3[C@@H](CCC4=CC(=O)CC[C@@]43C)[C@H]1CC[C@H]2OC(=O)CCC1CCCC1,inactive
11,O=C(N[C@@H](COc1ccc2[nH]c(=O)[nH]c2c1)c1ccccc1)c1cccn(Cc2ccc(F)c(F)c2)c1=O,18.7 µM (active)
12,COc1ccc(C(=O)c2c(C)n(CCN3CCOCC3)c3cc(I)ccc23)cc1,8.33 µM (active)
13,O=C1C=CC[C@@H]2[C@H]3CCCN4CCC[C@@H](CN12)[C@@H]34,inactive
14,CC(C)N[C@@H]1CCn2c(=O)[nH]c3cccc(c32)[C@@H]1O,3.32 µM (active)
15,CN1CCN(c2ccc([N+](=O)[O-])c3no[n+]([O-])c23)CC1,8.33 µM (active)
16,COC[C@H]1OC(=O)c2coc3c2[C@@]1(C)C1=C(C3=O)[C@@H]2CC[C@H](O)[C@@]2(C)C[C@@H]1OC(C)=O,2.35 µM (active)
17,O=C(O)CNC(=O)c1c(O)c2ccccc2n(Cc2ccccc2)c1=O,inactive
18,CC(C)(O)C=CC(=O)[C@](C)(O)[C@H]1[C@H](O)C[C@]2(C)[C@@H]3CC=C4[C@@H](C=C(O)C(=O)C4(C)C)[C@]3(C)C(=O)C[C@@]12C,0.0209 µM (active)
19,C[C@@H]1CC[C@H]2[C@@H](C)C(=O)O[C@@H]3O[C@@]4(C)CC[C@H]1[C@]32OO4,inactive
20,CC(C)[C@]12O[C@@H]1[C@@H]1O[C@]13[C@]1(O[C@H]1C[C@@H]1C4=C(CC[C@@]13C)C(=O)OC4)[C@H]2O,inactive

row,Structure (SMILES),Potency
1,CN(C)NC(=O)CCC(=O)O,inactive
2,CC(=O)N(C)c1cccc(-c2ccnc3c(C(=O)c4cccs4)cnn23)c1,inactive
3,CC1=C(O)C(=O)C=C2C1=CC=C1[C@@]2(C)CC[C@@]2(C)[C@@H]3C[C@](C)(C(=O)O)CC[C@]3(C)CC[C@]12C,0.662 µM (active)
4,C[C@H]1CCCC=CC2C[C@H](O)C[C@@H]2[C@H](O)C=CC(=O)O1 (stereo not given in full),inactive
5,COc1cc([C@@H]2c3cc4c(cc3[C@@H](O)C3COC(=O)C32)OCO4)cc(OC)c1O (stereo not given in full),0.0132 µM (active)
6,C1=C2CCCN[C@H]2[C@@H]2C[C@H]1[C@@H]1CCCCN1C2,inactive
7,Cc1c(C(=O)c2cccc3ccccc23)c2cccc3c2n1[C@H](CN1CCOCC1)CO3,3.72 µM (active)
8,C[C@]12COC(=O)C[C@@H]1CC[C@@H]1[C@H]2CC[C@@]2(C)[C@H]1CC[C@]2(C)O,inactive
9,CC1(N2CCC(n3c([C@@H]4CCCNC4)nc4ccccc43)CC2)CCCCCCC1,6.62 µM (active)
10,Cc1c(C(=O)Nc2cccc(C(F)(F)F)c2)cc(-c2ccccc2)n1CCCN1CCOCC1,5.9 µM (active)
11,CC[C@H]1C=CC=CC[C@@H](C)[C@H](O)[C@@](C)(O)C(=O)[C@@H](C)[C@H](O)[C@@H](C)C(=O)[C@@H](C)[C@H](O)[C@@H](C)C=CC(=O)O[C@@H]2[C@@H](C)[C@H](CC1)O[C@]1(CC[C@H](C)[C@H](C[C@@H](C)O)O1)[C@H]2C,0.001 µM (active)
12,c1ccc(CCCN2CCN(CCOC(c3ccccc3)c3ccccc3)CC2)cc1,inactive
13,CCCC[N+]1(C)[C@H]2CC(OC(=O)[C@H](CO)c3ccccc3)C[C@H]1[C@H]1O[C@H]12 (stereo not given in full),inactive
14,COC1=C[C@@H]2[C@@H]3Cc4ccc(OC)c(O)c4[C@]2(CCN3C)CC1=O,2.96 µM (active)
15,CCOP(=O)(OCC)C(C)NC(=O)N(CCCl)N=O (stereo not given),inactive
16,CSCC[C@@H](NC(=O)[C@@H](Cc1ccccc1)NC(=O)CNC(=O)CNC(=O)[C@@H](N)Cc1ccc(O)cc1)C(=O)O,inactive
17,NC1=NC(=O)N2CC12 (stereo not given),9.35 µM (active)
18,COc1ccc2c(c1)CN(C)CC2c1ccc(Cl)c(Cl)c1 (stereo not given),13.2 µM (active)
19,Oc1ccc2c3c1O[C@H]1c4[nH]c5c(c4C[C@@]4(O)[C@@H](C2)N(CC2CC2)CC[C@]314)C[C@@]1(O)[C@H]2Cc3ccc(O)c4c3[C@@]1(CCN2CC1CC1)[C@H]5O4,inactive
20,COc1cc2cc(c1Cl)N(C)C(=O)C[C@H](OC(=O)C(C)C)[C@]1(C)O[C@H]1[C@H](C)[C@@H]1C[C@@](O)(NC(=O)O1)[C@H](OC)C=CC=C(C)C2,inactive
